# In article PMC7819943, “Rice protein-binding microarrays: a tool to detect cis-acting elements near promoter regions in rice”:
# Over roughly 68,000 sequences, “fluorescence intensity (a.u.)” has its median near 9,100; the highest 2% begin near 16,000. The sample as a whole holds a higher share of the highest values than the screen did.
# Target: OsWRKY34 (Oryza sativa, UniProt Q0JBA9 1-250)
# Test: protein-binding microarray (RPBM); PBS, 2% BSA, 51.3 ng/ul salmon testes DNA, 50 uM zinc acetate, 200 nM TF, 25 C, 1 h; high values mean tight binding
# Conditions: protein: recombinant; tags: N-terminal polyhistidine and DsRed monomer fusion (pET32a); label: CyDye5-dUTP incorporated in the synthesized complementary strand; 3' TTTTT single-stranded linker to array surface; dsDNA, one strand shown
# Summary of the method: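 Polyhistidine-tagged DsRed fusions of transcription factors, joined at the N-terminus, were expressed in E. coli BL21-CodonPlus and isolated on Ni–NTA. They were incubated at 200 nM for 1 h at 25 °C on a custom Agilent array, double-stranded and BSA-blocked, in PBS with 2% BSA, salmon testes DNA and 50 µM zinc acetate. The binding signal is per-feature fluorescence intensity (arbitrary units) read on an Axon 4000B scanner after washing.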
# Chain of OsWRKY34 (Q0JBA9 entry or part of it): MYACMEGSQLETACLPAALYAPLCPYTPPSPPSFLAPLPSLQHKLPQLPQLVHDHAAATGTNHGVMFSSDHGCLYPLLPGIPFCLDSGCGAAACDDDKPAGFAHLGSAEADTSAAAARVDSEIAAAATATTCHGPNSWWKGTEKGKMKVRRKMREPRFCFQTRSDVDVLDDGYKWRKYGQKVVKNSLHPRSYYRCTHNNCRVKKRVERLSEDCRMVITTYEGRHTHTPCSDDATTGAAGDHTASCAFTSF
row,Sequence,binding signal
1,CCCTATCCATTAATTACTCGCTTCGTGGTCGGAATCCATGCGGAGTCACCTAGTGCAG,8200 fluorescence intensity (a.u.)
2,TGTACGTGACCAGTAACGCGTTGACCTTTTCTTTGTTGAACGGAGTCACCTAGTGCAG,17000 fluorescence intensity (a.u.)
3,TGTTATTATGTTTCAGGAATACTTCCTCTGGTTATAAATACGGAGTCACCTAGTGCAG,9850 fluorescence intensity (a.u.)
4,ATATATGTTCTCTTAGTGTCTTTATTTTTAATATTTTTAACGGAGTCACCTAGTGCAG,8530 fluorescence intensity (a.u.)
5,GAAGCTGGGTTATACTTTCACCATTTTTTTACTCGATCGACGGAGTCACCTAGTGCAG,8460 fluorescence intensity (a.u.)
6,GGTGTGTTTGGCAAATGAGTTATGAGAGGTGTGATTGTTACGGAGTCACCTAGTGCAG,8860 fluorescence intensity (a.u.)
7,TTTTTCAATTTTTGGTTAAAATTTTTGGGGCTTTTCTTCGCGGAGTCACCTAGTGCAG,8990 fluorescence intensity (a.u.)
8,AAATCTTGGGTTTATGTGGGCGACGATGTCGGTTTGGAAACGGAGTCACCTAGTGCAG,8060 fluorescence intensity (a.u.)
9,GAACTTTTCCTGGATGGTGATCCTTCTTTTGGCCTTCTTTCGGAGTCACCTAGTGCAG,10500 fluorescence intensity (a.u.)
10,GAGGAAACATCTATCCCGGTCAAAGCCTGAGCATGTACACCGGAGTCACCTAGTGCAG,8210 fluorescence intensity (a.u.)
11,AAGAGACTTCTATATCTCTATATCCTTCTTATTTGCGTCCCGGAGTCACCTAGTGCAG,8080 fluorescence intensity (a.u.)
12,CGGGGTTCTTGTGTTTATTGTTAAGATCCGGTTTGCTGAACGGAGTCACCTAGTGCAG,21900 fluorescence intensity (a.u.)
13,GAGTTATCCTCACCACCCACCGCTCGTCGCCTCCACTCCGCGGAGTCACCTAGTGCAG,8120 fluorescence intensity (a.u.)
14,GGAGGGGCGGCGATCGAGCAGAGCAGGGGAGGGAATCCTGCGGAGTCACCTAGTGCAG,8310 fluorescence intensity (a.u.)
15,CCATCTGTCATATTTGTCATCGTTGACTTTTTTAAATATACGGAGTCACCTAGTGCAG,13600 fluorescence intensity (a.u.)
16,AGTTTGTGTGTGTAGGAAAGTTTTGATGTGATGAAAAAGTCGGAGTCACCTAGTGCAG,8680 fluorescence intensity (a.u.)
17,TGTTTGACCGTTCGTCTTATTAAAATTTTTTTGTGAAATACGGAGTCACCTAGTGCAG,8610 fluorescence intensity (a.u.)
18,TTCTTGCTAGTTCTTGTAGTATCTGGTTCTTGCTAGTTCTCGGAGTCACCTAGTGCAG,10800 fluorescence intensity (a.u.)
19,ATGGTGGGCTTGTATTGTCCTGCAGTCCTGCTTGTTTTACCGGAGTCACCTAGTGCAG,10700 fluorescence intensity (a.u.)
20,CGAGACCGACTGATGCTACAACTTCTGTCCTTGCTCCGGCCGGAGTCACCTAGTGCAG,8620 fluorescence intensity (a.u.)
21,CGGATGGTCAAACGTTGGTCAAAAAGTCAACGGCGTCATACGGAGTCACCTAGTGCAG,19600 fluorescence intensity (a.u.)

row,Sequence,binding signal
1,AGGATTTTTTTTTTGTCAACGTATTTCTATTACCTGCTGTCGGAGTCACCTAGTGCAG,9630 fluorescence intensity (a.u.)
2,GTGCCACTCTGTCTCTTCCGTCCATAGCGCCGTCGTCTTCCGGAGTCACCTAGTGCAG,17300 fluorescence intensity (a.u.)
3,CTCTCTCTGTTTCGGCCTCTCATACTCACTCCTCGGCTTCCGGAGTCACCTAGTGCAG,11100 fluorescence intensity (a.u.)
4,CCTTGTACCTCTGTCCAGATTCATTGTACTAAGATATGTCCGGAGTCACCTAGTGCAG,8540 fluorescence intensity (a.u.)
5,CCTCATGATGATGCCGAACGTCTCGACATTGACCGCGCCCCGGAGTCACCTAGTGCAG,9370 fluorescence intensity (a.u.)
6,CCCTCCGCTGAGGTTGCGGTTGATGATCTTTCATCAGTGACGGAGTCACCTAGTGCAG,8590 fluorescence intensity (a.u.)
7,CCCGTCTCCTCGCCTGCCGATCTCCATCCTGCTAGCAGAGCGGAGTCACCTAGTGCAG,8930 fluorescence intensity (a.u.)
8,AGTGAACTTGGTTCTGTGGTTGCATGTATTTGGTGGAGGGCGGAGTCACCTAGTGCAG,9170 fluorescence intensity (a.u.)
9,CCTACCTCCTACTCCTTATCCTCCACTTCGTCGCATTACACGGAGTCACCTAGTGCAG,8750 fluorescence intensity (a.u.)
10,TCTTCTCACTCTAATCAAATCTCTCTCTCTCTCTCTCTCTCGGAGTCACCTAGTGCAG,8280 fluorescence intensity (a.u.)
11,ATCCAACCCAACTCCCGTTGCTTTTTGTTGGACCCACTTGCGGAGTCACCTAGTGCAG,8110 fluorescence intensity (a.u.)
12,ATCTCCAAAATCAGTTTAACATCGCCTAATCCACGTCGGTCGGAGTCACCTAGTGCAG,8820 fluorescence intensity (a.u.)
13,TAAAACGAATGGTCAAACGTTGGTCGAAAAGTCAACGGCGCGGAGTCACCTAGTGCAG,14400 fluorescence intensity (a.u.)
14,GTAATTCTGTTGTCATACGGTTTATTGTGTGGTTGCTGAACGGAGTCACCTAGTGCAG,9010 fluorescence intensity (a.u.)
15,CTCCGTTATCGTTTGACTTTCTTTTCATTAATATTTTAAACGGAGTCACCTAGTGCAG,15600 fluorescence intensity (a.u.)
16,TGTGTGGTAGTTCGGGGTGGACCTACTTCTAATTATTGGGCGGAGTCACCTAGTGCAG,14100 fluorescence intensity (a.u.)
17,ATATGGCATCTCGGTTTCGTCTTAACAGGGTATTGCACTACGGAGTCACCTAGTGCAG,9900 fluorescence intensity (a.u.)
18,TTTTTTGTCGGACTTTTTTCTTCATTTTTTACCTCTTTTGCGGAGTCACCTAGTGCAG,16900 fluorescence intensity (a.u.)
19,TTCCTCCGTCTGCGTGCCGGCTTCTGTCTTCCTCCGCGCGCGGAGTCACCTAGTGCAG,17300 fluorescence intensity (a.u.)
20,GTATGCATTATTATGCTGATTAATTTGGCCTGGTTATTTGCGGAGTCACCTAGTGCAG,8160 fluorescence intensity (a.u.)
21,CACTCGCCACCGCCGCCCACCCGCAACTGCCGCCGACTCCCGGAGTCACCTAGTGCAG,10800 fluorescence intensity (a.u.)

row,Sequence,binding signal
1,GATTGGGCGATTTCATCTTCTTCTTGGCCTTGAGGCGGTACGGAGTCACCTAGTGCAG,10000 fluorescence intensity (a.u.)
2,GCTTCTGCTTCTTCTTGTTCTTGTTGCTGTTGGTAATACTCGGAGTCACCTAGTGCAG,11000 fluorescence intensity (a.u.)
3,CTCATCCGATTCCTGCGTTTTTCCTGCGCTCCAATCAAACCGGAGTCACCTAGTGCAG,9990 fluorescence intensity (a.u.)
4,TCGCGTCGCGTTTCGACCTCGCGCTCTGGGTCTGGGTGTCCGGAGTCACCTAGTGCAG,8330 fluorescence intensity (a.u.)
5,AACCCACAATTACGCGGCGGTGCATTCTCGTTGCTTTGACCGGAGTCACCTAGTGCAG,11400 fluorescence intensity (a.u.)
6,TCATTTTGTATTTTGTTGTCTCTGTCTTGCTGTTCCCTCGCGGAGTCACCTAGTGCAG,8810 fluorescence intensity (a.u.)
7,ATCTAGGATACCGTTGACTTTTCGTACTAACATTTGACGTCGGAGTCACCTAGTGCAG,32800 fluorescence intensity (a.u.)
8,TTTGACACCGTTGACTTTTTAGTACGTATTTGATCATTCGCGGAGTCACCTAGTGCAG,33800 fluorescence intensity (a.u.)
9,GGTTGGGTGTTTTTGCTTCTCTTGTAGTCTTTGTGTAGAACGGAGTCACCTAGTGCAG,21500 fluorescence intensity (a.u.)
10,GGTTGGGGCGTGGGCGGCTGGGCGCGTGGGTTGCCCGCGACGGAGTCACCTAGTGCAG,15600 fluorescence intensity (a.u.)
11,ATGTAGATGTGGTCATGTGGGTGCTATCTGTGTGGGTGATCGGAGTCACCTAGTGCAG,9360 fluorescence intensity (a.u.)
12,CCCCGCCGTCCGCGCCGACCGCGACCTGCGCTACGCCGCCCGGAGTCACCTAGTGCAG,8450 fluorescence intensity (a.u.)
13,TTAAGGGCATGTTTAGTTCTCAAACAAAATTTTCTAGCTGCGGAGTCACCTAGTGCAG,8270 fluorescence intensity (a.u.)
14,GGCTGGTTTGGTTTGTGGCTAAAATTGGCCTTACCAATTTCGGAGTCACCTAGTGCAG,10500 fluorescence intensity (a.u.)
15,CATTAATTCCAACATATAGTACTCCGCCATTTTGACTCGCCGGAGTCACCTAGTGCAG,8640 fluorescence intensity (a.u.)
16,ACGGGGACAGGGAGAGGAGCGGGGATTTTGTGGCGGGAGACGGAGTCACCTAGTGCAG,9460 fluorescence intensity (a.u.)
17,GCTGTTGACTTTCGACCTACGTTTGACCATTCGTTTTATTCGGAGTCACCTAGTGCAG,20600 fluorescence intensity (a.u.)
18,GGAGGGTGCGACAGCCCAATGTATCACTTGCGTTTGTATCCGGAGTCACCTAGTGCAG,8230 fluorescence intensity (a.u.)
19,CAATCTCTCTCTCTCTCTCTCTCGCTGCTGCTGCTCCTTCCGGAGTCACCTAGTGCAG,9770 fluorescence intensity (a.u.)
20,TTGCCTTGCCAGTCAGTGCTCGAGTTCGTCTCGCTCTCCGCGGAGTCACCTAGTGCAG,8730 fluorescence intensity (a.u.)
21,TGAACACACGCACGCAAACCCTACCTCCATGAGTATCTTCCGGAGTCACCTAGTGCAG,10500 fluorescence intensity (a.u.)

row,Sequence,binding signal
1,CGACGGGAGAGGAGGAGCCGGTGGGCGGGGTGGGGCCCACCGGAGTCACCTAGTGCAG,11000 fluorescence intensity (a.u.)
2,CTCTCTGTGTCTCCGCCGCCGCCGCCTCCGCCGCTCGCCGCGGAGTCACCTAGTGCAG,8060 fluorescence intensity (a.u.)
3,AACTCTTTCTGCCCACTTCCTCAACCCATGCTTATCTACCCGGAGTCACCTAGTGCAG,8240 fluorescence intensity (a.u.)
4,GCTCCGTGGCACTATTTTTTTTTTACCGCGAATCCTCCAACGGAGTCACCTAGTGCAG,9550 fluorescence intensity (a.u.)
5,GTGGGCTGGGCTTCTTCTTCGTCGTCTCATACCAATCGTGCGGAGTCACCTAGTGCAG,17100 fluorescence intensity (a.u.)
6,CCGCGATCTGTTTCGTCCAGCTTAATTTGTTGCTGTTCTGCGGAGTCACCTAGTGCAG,11300 fluorescence intensity (a.u.)
7,GTAGGAGGGTGGTTGGTTGTAGAATGGGAAGAAATTTGAACGGAGTCACCTAGTGCAG,11100 fluorescence intensity (a.u.)
8,AATGTATTTGTCTTATGTTAAATATATTACTACTCTTTTTCGGAGTCACCTAGTGCAG,8080 fluorescence intensity (a.u.)
9,TCCGTTTCGAAATGCTTGACGCCGTTGACTTTTTTAAACACGGAGTCACCTAGTGCAG,19400 fluorescence intensity (a.u.)
10,CACACTATAGCTAGTACTAGTACTAGTACTACTTAAACTACGGAGTCACCTAGTGCAG,8120 fluorescence intensity (a.u.)
11,AACATAACTGTCTTCTTCCATTTGTATGTCATGTTTCTGTCGGAGTCACCTAGTGCAG,10700 fluorescence intensity (a.u.)
12,AGAACTAGAAGACCACACGCTGTCTCACTTGTTGCAAAATCGGAGTCACCTAGTGCAG,8050 fluorescence intensity (a.u.)
13,AATAGGGCATGAACCCCAGCCATTTCTCCTCATCCCACACCGGAGTCACCTAGTGCAG,63200 fluorescence intensity (a.u.)
14,TTGTAAGTTTGTGTGTAGGAAAGTTTTGATGTGAGGAAAACGGAGTCACCTAGTGCAG,9150 fluorescence intensity (a.u.)
15,AGTTTTTCTAGTCCTTCTTAATGCATGTGTCACCTTCTAACGGAGTCACCTAGTGCAG,10300 fluorescence intensity (a.u.)
16,CTGGCACTTGGCACTTGGTTAATTCCACTCACTCATCACTCGGAGTCACCTAGTGCAG,8260 fluorescence intensity (a.u.)
17,CTGTATCCCCATTCGCTGTCAAAATTCAATTCACTGTCTTCGGAGTCACCTAGTGCAG,9640 fluorescence intensity (a.u.)
18,CCCTCCCTGGCCGTCGTGCCCGCCGCTGCTCGCCTTCGGCCGGAGTCACCTAGTGCAG,10100 fluorescence intensity (a.u.)
19,GTTGTCGGTGTGTGGGTGGTGATATATTTTTTTAACTGGTCGGAGTCACCTAGTGCAG,9020 fluorescence intensity (a.u.)
20,GGTGCTTGTTTAATCAAAGCTTGCTATTTGGTACTTTTTTCGGAGTCACCTAGTGCAG,8940 fluorescence intensity (a.u.)
21,TCCCCTGTTCTCGTACACAAATTCGCAGCGATCTAATAGTCGGAGTCACCTAGTGCAG,8480 fluorescence intensity (a.u.)
